# This excerpt belongs to a sample that is enriched for the strongest signals.
# Columns and labels:
# Assay in all cases: glycan array binding signal (z-score within array); higher = stronger binding
# Conditions in all cases: glycan notation: IUPAC condensed, linker removed
# [1] = test system: GalNAc(b1-3)Gal(a1-4)Gal(b1-4)GlcNAc
# Procedure, shortened: (§1)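 Glycan array data came from 3228 arrays in the Consortium for Functional Glycomics database, and only arrays with an available protein sequence were kept. Glycan names were put into IUPAC-condensed notation, and columns mapping to the same glycan were averaged. The binding signal is a within-array Z-score, averaged across arrays of one protein sequence run at different concentrations or buffers and across linkers. A negative Z-score can be read as non-binding.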
# [2] = test system: GalNAc(b1-4)Gal(b1-4)Glc
# Procedure, shortened: as §1
# [3] = test system: GalNAc(b1-4)GlcNAc(b1-2)Man(a1-3)[GalNAc(b1-4)GlcNAc(b1-2)Man(a1-6)]Man(b1-4)GlcNAc(b1-4)GlcNAc
# Procedure, shortened: as §1
# [4] = test system: GlcA3S(b1-3)Gal(b1-4)GlcNAc(b1-2)Man
# Procedure, shortened: as §1
# [5] = test system: Glc(a1-6)Glc(a1-6)Glc
# Procedure, shortened: as §1
# [6] = test system: Glc(b1-4)Glc
# Procedure, shortened: as §1
# [7] = test system: Glc(b1-6)Glc
# Procedure, shortened: as §1
# [8] = test system: GlcA(b1-3)Gal
# Procedure, shortened: as §1
# [9] = test system: GlcA(b1-3)GlcNAc
# Procedure, shortened: as §1
# [10] = test system: GalNAc(a1-3)Gal
# Procedure, shortened: as §1
# [11] = test system: GalNAc(b1-3)GlcNAc
# Procedure, shortened: as §1
# [12] = test system: GalNAc3S(b1-4)GlcNAc
# Procedure, shortened: as §1
# [13] = test system: Glc(a1-4)Glc(a1-4)Glc(a1-4)Glc
# Procedure, shortened: as §1
# [14] = test system: GalNAc(b1-6)GalNAc
# Procedure, shortened: as §1
# [15] = test system: GalNAc(a1-3)GalNAc(b1-3)Gal(a1-4)Gal(b1-4)Glc
# Procedure, shortened: as §1
# [16] = test system: Glc(a1-4)Glc
# Procedure, shortened: as §1
# [17] = test system: GalNAc(b1-3)Gal(a1-6)Gal(b1-4)Glc
# Procedure, shortened: as §1
# [18] = test system: GalNAc(b1-3)GalNAc
# Procedure, shortened: as §1
# [19] = test system: GalNAc(b1-4)GlcNAc(b1-3)GalNAc(b1-4)GlcNAc
# Procedure, shortened: as §1
# [20] = test system: GalNAc4S6S(b1-4)GlcNAc
# Procedure, shortened: as §1
substance,measurement,setting,value
AgI/IIC123-GFP (Streptococcus mutans),glycan array binding signal (z-score),[1],1.61
same,glycan array binding signal (z-score),[2],-0.438
same,glycan array binding signal (z-score),[3],-0.272
same,glycan array binding signal (z-score),[4],3.12
"SpGH101 (Streptococcus pneumoniae), Q8DR60",glycan array binding signal (z-score),[5],-0.103
same,glycan array binding signal (z-score),[6],-0.147
same,glycan array binding signal (z-score),[7],-0.186
same,glycan array binding signal (z-score),[8],-0.183
same,glycan array binding signal (z-score),[9],3.66
AgI/II Vhelical-GFP (Streptococcus mutans),glycan array binding signal (z-score),[10],-0.061
same,glycan array binding signal (z-score),[11],-0.152
same,glycan array binding signal (z-score),[12],-0.11
same,glycan array binding signal (z-score),[13],-0.13
same,glycan array binding signal (z-score),[5],-0.269
Actinohivin (Actinomycete K97),glycan array binding signal (z-score),[10],-0.192
same,glycan array binding signal (z-score),[14],-0.188
"SiiE (Salmonella typhimurium), A0A0H3NVH0",glycan array binding signal (z-score),[15],-1.13
same,glycan array binding signal (z-score),[16],-0.099
"BambL (Burhholderia ambifaria), Q0B4G1",glycan array binding signal (z-score),[17],-0.314
same,glycan array binding signal (z-score),[2],-0.316
LcI (Legionella pneumophila),glycan array binding signal (z-score),[18],-0.554
same,glycan array binding signal (z-score),[19],-0.365
same,glycan array binding signal (z-score),[20],-0.709
"GspB (Streptococcus gordonii), Q939N5",glycan array binding signal (z-score),[8],-0.677
Epa22,glycan array binding signal (z-score),[17],-0.822

# Reference: the supplement of paper PMC8728848
